An excerpt weighted towards active compounds, which were near 7.9% of everything screened.
MCF10A rerep: A quantitative high throughput screen for small molecules that induce DNA re-replication in MCF 10a normal breast cells; AID 624296, 2012; MCF 10A DNA re-replication, Hoechst nuclear intensity, 48 h; Potency, µM (top dose mostly 46.1 µM), for the others: at the highest dose activity, positive = re-replication, usual class: activators; hit rate 2.9% among 350,000; note: % of control where 0% means no effect; nearly all actives have a fitted effect of over 50% in size
HT1080-NT tox: qHTS for induction of synthetic lethality in tumor cells producing 2HG: qHTS for the HT-1080-NT fibrosarcoma cell line; hit rate 1.6% among 360,000; Potency, µM (top dose mostly 46.1 µM), inactives show at the highest dose activity, negative = less viability, usual class: cytotoxic; HT-1080-NT fibrosarcoma viability, CellTiter-Glo ATP luminescence, 48 h;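 note: NT is the 2HG producing partner of a matched IDH1 knockdown line; 0% = DMSO-treated cells and -100% = media-only wells without cells; nearly all actives have a fitted effect of over 55% in size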
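750 cells/well, RPMI + 5% FBS; 2 h settle, compound pin-transfer, 48 h at 37 degrees C. CellTiter-Glo 10 min RT, luminescence. Normalized to DMSO and media-only wells.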
SW480 rerep: A quantitative high throughput screen for small molecules that induce DNA re-replication in SW480 colon adenocarcinoma cells. SW480 DNA re-replication, Hoechst DNA content imaging, 48 h. AID 624297, 2012. hit rate 1.8% among 340,000. Potency, µM (series often up to 46.1 µM), for inactives: top-dose re-replication activation, hits mostly activators; note: % of control where 0% means no effect; nearly all actives have a fitted effect of over 55% in size
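Cells (250 per well) received 23 nL compound or DMSO by pin tool and were kept 48 hr at 37 C, 5% CO2. Nuclei were then stained with Hoechst for 40 min and scanned for DNA content.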
KB-3-1 cytotox: qHTS assay for MDR1-selective chemotherapeutics: Primary screen using the parental adenocarcinoma cell KB-3-1 | KB-3-1 viability, CellTiter-Glo ATP luminescence, 72 h | Potency, µM (titrated, usually from 46.1 µM), most hits filed as cytotoxic | hit rate 1.4% among 400,000 | AID 1347075, 2019; note: % is set by controls: 0 for no effect and ±100 for the full control effect; nearly all actives have a fitted effect of over 60% in size
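KB-3-1 cells, DMEM (no phenol red) + 10% FBS; compound by pin transfer, 72 h, 37 °C. Readout: CellTiter-Glo luminescence after 10 min. Data normalized, curve-fitted.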
KB-V1 cytotox: qHTS assay for MDR1-selective chemotherapeutics: Primary screen using the drug-selected MDR subline cells KB-V1 | KB-V1 MDR cells viability, CellTiter-Glo, 72 h | Potency, µM (series often up to 46.1 µM), most hits filed as cytotoxic | AID 1347076, 2019 | hit rate 3.4% among 400,000; note: % is set by controls: 0 for no effect and ±100 for the full control effect; nearly all actives have a fitted effect of over 60% in size
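Drug-selected KB-V1 cells, grown in DMEM lacking phenol red with 10% FBS, receive compound titrations; after three days at 37 degrees C, surviving cell ATP is quantified by CellTiter-Glo luminescence and responses normalized and curve-fitted.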
HT1080 IDH1KD tx: qHTS for induction of synthetic lethality in tumor cells producing 2HG: qHTS for the HT-1080-IDH1KD cell line; HT-1080 IDH1 knockdown viability, ATP luminescence, 48 h; Potency, µM (highest dose often 46.1 µM), without a hit: at the top dose activity, negative = toxicity, usual class: cytotoxic; hit rate 2% among 360,000; AID 686971, 2013;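 note: 0% = DMSO wells and -100% = cell-free medium wells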
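Cytotoxicity counter-line: IDH1KD HT-1080, 48 h, CellTiter-Glo. Curves classed by r2, magnitude and activity.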
Starred values were filed as active, the others as inactive; ! = not active in a repeat; [ ] = remark or other dose. Calls come from the whole dose curve; as a rule, active = well fitted curve in the direction sought with a large enough effect; inconclusive = small, poorly fitted or top-dose-only effect, or another doubt; inactive = no such curve, though single readings can be large; an effect the other way counts as inactive or inconclusive. Potency is the fitted concentration of half-maximal effect.

How did Cc1cccc2sc(NC(=O)C3c4ccccc4Oc4ccccc43)nc12 do in these assays?
MCF10A rerep: 6.51µM*; HT1080-NT tox: -24.6%[9.24 µM]; SW480 rerep: inconclusive; KB-3-1 cytotox: inactive; KB-V1 cytotox: inconclusive; HT1080 IDH1KD tx: inconclusive

How did COc1ccc([N+](=O)[O-])c(S(=O)(=O)c2ccccc2)n1 do in these assays?
MCF10A rerep: 23.7%; HT1080-NT tox: 20.6µM*; SW480 rerep: inconclusive; KB-3-1 cytotox: inconclusive; KB-V1 cytotox: 23.1µM*; HT1080 IDH1KD tx: 13µM*

What do the screens show for `COc1ccc(NS(=O)(=O)c2cccc(C(=O)NNC(=O)CNC(=O)c3cccc(C)c3)c2)cc1`?
MCF10A rerep: -0.2%; HT1080-NT tox: 9.6%; SW480 rerep: -2.1%; KB-3-1 cytotox: inactive; KB-V1 cytotox: inactive; HT1080 IDH1KD tx: 3.2%

What do the screens show for `COc1ccc(-c2cc(C3CCN(C(=O)OC(C)(C)C)CC3)[nH]n2)cc1`?
MCF10A rerep: 15.1%; HT1080-NT tox: -6.9%; SW480 rerep: -14.8%; KB-3-1 cytotox: inconclusive; KB-V1 cytotox: 13µM*; HT1080 IDH1KD tx: -10.2%

Results for O=CNCc1nc2ccccc2n1CCc1ccccc1 ?
MCF10A rerep: inconclusive; HT1080-NT tox: 11.5%; SW480 rerep: 2.91µM*; KB-3-1 cytotox: inactive; KB-V1 cytotox: inconclusive; HT1080 IDH1KD tx: 21.4%

How did CCOC(=O)C1=C(C)N=c2s/c(=C\c3ccc(OCC(=O)O)c(OC)c3)c(=O)n2C1c1ccc(OC)cc1 (stereo unspecified) do in these assays?
MCF10A rerep: 23.1µM*; HT1080-NT tox: 8.1%; SW480 rerep: -0.7%; KB-3-1 cytotox: inactive; KB-V1 cytotox: inactive; HT1080 IDH1KD tx: 1.7%

What do the screens show for `O=C(CNCc1ccc(Cl)cc1)Nc1ccc(C(=O)N2CCCCCC2)cc1`?
MCF10A rerep: 8.8%; HT1080-NT tox: -10.7%; SW480 rerep: -6.3%; KB-3-1 cytotox: inactive; KB-V1 cytotox: inactive; HT1080 IDH1KD tx: -17.7%

What do the screens show for `CCOC(=O)c1cnc(SCC(=O)c2ccc3c(c2)OCCO3)nc1N`?
MCF10A rerep: -4.7%; HT1080-NT tox: -0.4%; SW480 rerep: 4.0%; KB-3-1 cytotox: inactive; KB-V1 cytotox: inactive; HT1080 IDH1KD tx: 2.8%[9.24 µM]

How did CN(C)Cc1c(O)ccc2c(=O)c(-c3ccc(Cl)cc3)coc12 do in these assays?
MCF10A rerep: -0.5%; HT1080-NT tox: 9.7%; SW480 rerep: inconclusive; KB-3-1 cytotox: inactive; KB-V1 cytotox: inactive; HT1080 IDH1KD tx: 7.5%

Results for CC(=O)N(C(C)=O)N1C(=O)c2cccc3c(N4CCOCC4)ccc(c23)C1=O ?
MCF10A rerep: 1.6%; HT1080-NT tox: -5.2%; SW480 rerep: inconclusive; KB-3-1 cytotox: inactive; KB-V1 cytotox: inactive; HT1080 IDH1KD tx: -5.4%

What do the screens show for `FC(F)(F)c1ccc(N2CCOCC2)c(Nc2nc3ccccc3n3cnnc23)c1`?
MCF10A rerep: 23.1µM*; HT1080-NT tox: inconclusive; SW480 rerep: inconclusive; KB-3-1 cytotox: inconclusive; KB-V1 cytotox: inconclusive; HT1080 IDH1KD tx: inconclusive

Results for COc1ccc(C2=NOC(C(=O)NCc3ccccc3)C2)cc1 (stereo unspecified) ?
MCF10A rerep: 0.366µM*; HT1080-NT tox: 2.51µM*; SW480 rerep: 2.59µM*; KB-3-1 cytotox: 7.31µM*; KB-V1 cytotox: 7.31µM*; HT1080 IDH1KD tx: 2.24µM*

How did O=C(c1ccc(CSc2nc3ccncc3n2Cc2ccc(F)cc2)cc1)N1CCCCCC1 do in these assays?
KB-3-1 cytotox: inactive; KB-V1 cytotox: inactive

How did OCCCCCCNc1ccc(CCO)cc1 do in these assays?
HT1080-NT tox: 18.9%; KB-3-1 cytotox: inactive; KB-V1 cytotox: inactive; HT1080 IDH1KD tx: 18.8%
